High-throughput results: PubChem BioAssay, National Center for Advancing Translational Sciences (NCATS)
TDP1 cell CPT – qHTS for Inhibitors of human tyrosyl-DNA phosphodiesterase 1 (TDP1): qHTS in cells in presence of CPT | AID 686979, 2013 | 420,000 tested, 12% active | chicken DT40 Tdp1-/-;hTDP1 cells + 20 nM CPT, ATP luminescence, 48 h | Potency, µM (titrated, usually from 46.2 µM), hits mostly inhibitors; also: nearly all actives have a fitted effect of over 55% in size
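Cell growth measured by CellTiter-Glo luminescence after a minimum 48 h, 37 C compound exposure with 20 nM CPT in Tdp1-knockout DT40 cells stably expressing hTDP1, seeded 400/well; qHTS titration format.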
TDP1 inh – qHTS Assay for Inhibitors of Tyrosyl-DNA Phosphodiesterase (TDP1). 350,000 tested, 0.28% active. AID 485290, 2010. Tyrosyl-DNA phosphodiesterase 1 (Homo sapiens), Q9NUW8. recombinant TDP1, AlphaScreen DNA substrate cleavage. Potency, µM (highest dose often 130 µM), usual class: inhibitors; also: nearly all actives have a fitted effect of over 40% in size
Target sequence (Q9NUW8 whole entry, looked up): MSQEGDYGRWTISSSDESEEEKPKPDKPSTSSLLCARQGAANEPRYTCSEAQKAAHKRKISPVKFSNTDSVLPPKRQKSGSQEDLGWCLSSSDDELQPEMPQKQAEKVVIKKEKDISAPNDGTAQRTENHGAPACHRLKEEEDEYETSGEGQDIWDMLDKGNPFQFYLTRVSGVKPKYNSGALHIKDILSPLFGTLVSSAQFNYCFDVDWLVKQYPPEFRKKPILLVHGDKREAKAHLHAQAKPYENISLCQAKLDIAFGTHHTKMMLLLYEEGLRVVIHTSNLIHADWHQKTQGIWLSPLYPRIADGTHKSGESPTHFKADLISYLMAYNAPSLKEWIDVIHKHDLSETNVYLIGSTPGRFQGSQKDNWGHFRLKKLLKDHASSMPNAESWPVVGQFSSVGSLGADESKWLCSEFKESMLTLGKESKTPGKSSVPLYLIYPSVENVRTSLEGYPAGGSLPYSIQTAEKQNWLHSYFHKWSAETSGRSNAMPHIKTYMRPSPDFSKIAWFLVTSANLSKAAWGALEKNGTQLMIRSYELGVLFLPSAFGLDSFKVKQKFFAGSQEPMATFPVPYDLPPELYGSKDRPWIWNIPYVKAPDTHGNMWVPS
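Tdp1 1 nM final; 15 min RT w/ cpd; substrate 15 nM, 5 min; beads 10 ug/ml, 10 min; AlphaScreen read. Neg ctrl: no enzyme.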
RORg inh – qHTS for inhibitors of ROR gamma transcriptional activity. Nuclear receptor ROR-gamma (Mus musculus), P51450. Drosophila S2 Gal4-RORgamma UAS-luciferase reporter, 20 h. Potency, µM (top dose mostly 53.6 µM), most hits filed as inhibitors. 310,000 tested, 5.4% active. AID 2551, 2010; also: nearly all actives have a fitted effect of over 60% in size
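Stably transfected Drosophila Schneider cells are the test system, with ROR gamma fused to Gal4 and luciferase under UAS control; luminescence is read after 20 hr of 700 uM copper sulfate induction at ambient temperature.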
TDP1 cell noCPT – qHTS for Inhibitors of human tyrosyl-DNA phosphodiesterase 1 (TDP1): qHTS in cells in absence of CPT; DT40 Tdp1-/- hTDP1 cells, no CPT, ATP luminescence, 48 h; Potency, µM (series often up to 46.2 µM), usual class: inhibitors; 420,000 tested, 15% active; also: nearly all actives have a fitted effect of over 55% in size
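Growth of hTDP1-complemented DT40 Tdp1-knockout cells is measured by ATP luminescence after at least 48 hr compound exposure at 37 °C, with DMSO substituting for the 20 nM CPT used in the parallel screen.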
Gal4-VP16 FLuc – VP16 counterscreen qHTS for inhibitors of ROR gamma transcriptional activity; Drosophila S2 Gal4-VP16 UAS-luciferase, luminescence, 20 h; Potency, µM (top dose mostly 53.6 µM), actives largely listed as inhibitors; 310,000 tested, 3.5% active; AID 2546, 2010;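 also: Gal4-VP16 expression switched on by copper sulfate through the metallothionein promoter; nearly all actives have a fitted effect of over 50% in size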
Each line names hits and unclear results; the compound was inactive in the other large screens; ! = not confirmed by another sample. Most compounds without a hit are left out; they make up all but 19% or so of the library. Calls follow the shape of the dose curve; as a rule, active = well fitted curve in the direction sought with a large enough effect; inconclusive = small, poorly fitted or top-dose-only effect, or another doubt; inactive = no such curve, though single readings can be large; an effect the other way counts as inactive or inconclusive.

CCOc1c(Cl)cc(CNc2ccc(S(N)(=O)=O)cc2)cc1OC	TDP1 cell CPT inconclusive, RORg inh inconclusive, TDP1 cell noCPT 16.4µM
CCCCCn1c(=O)c(C(=O)Nc2ccccc2N)c(O)c2ccccc21	TDP1 cell CPT inconclusive, TDP1 cell noCPT 20.6µM, Gal4-VP16 FLuc inconclusive (no result: TDP1 inh)
C/C=C(\C)C(=O)N[C@@H](c1ccccc1)[C@@H](O)C(=O)O[C@H]1C[C@@]2(O)[C@@H](OC(=O)c3ccccc3)C3[C@](C)(C(=O)[C@H](OC(C)=O)C(=C1C)C2(C)C)[C@H](O)C[C@H]1OC[C@@]31OC(C)=O (some centres undefined)	TDP1 cell CPT 0.13µM, RORg inh inconclusive, TDP1 cell noCPT 0.164µM, Gal4-VP16 FLuc 35.5µM (no result: TDP1 inh)
COC(=O)C1=C(c2ccccc2OCc2ccccc2)C[C@@H]2CC[C@H]1N2C(=O)NCc1ccc(Br)cc1	TDP1 cell CPT inconclusive, TDP1 cell noCPT inconclusive (no result: RORg inh, Gal4-VP16 FLuc)
CCC(C)C(=O)N[C@@H](c1ccccc1)[C@@H](O)C(=O)O[C@H]1C[C@@]2(O)[C@@H](OC(=O)c3ccccc3)C3[C@](C)(C(=O)[C@H](OC(C)=O)C(=C1C)C2(C)C)[C@@H](O)C[C@H]1OC[C@@]31OC(C)=O (some centres undefined)	TDP1 cell CPT 0.0291µM, RORg inh inconclusive, TDP1 cell noCPT 0.184µM (no result: TDP1 inh)
C=CCOc1c(Cl)cc(CNc2ccc3[nH]c(=O)[nH]c3c2)cc1OC	TDP1 cell CPT 13µM, TDP1 cell noCPT inconclusive
CC/C=C/CC(=O)N[C@@H](c1ccccc1)[C@@H](O)C(=O)O[C@H]1C[C@@]2(O)[C@@H](OC(=O)c3ccccc3)C3[C@](C)(C(=O)[C@H](OC(C)=O)C(=C1C)C2(C)C)[C@@H](O)C[C@H]1OC[C@@]31OC(C)=O (some centres undefined)	TDP1 cell CPT 0.0206µM, RORg inh inconclusive, TDP1 cell noCPT 0.184µM (no result: TDP1 inh)
COc1cccc(C2(O)CCSCC2CN(C)C)c1 (centres undefined)	none
CCCCn1c(=O)c(C(=O)Nc2ccsc2C(=O)OC)c(O)c2ccccc21	TDP1 cell CPT 20.6µM, TDP1 cell noCPT 5.17µM
CCC1=CCN(CCc2c(C)[nH]c3ccccc23)CC1	TDP1 cell noCPT 0.581µM (no result: TDP1 inh, RORg inh, Gal4-VP16 FLuc)
CCN(CCCl)Cc1ccccc1Br	TDP1 cell CPT 16.4µM, TDP1 cell noCPT inconclusive (no result: RORg inh, Gal4-VP16 FLuc)
Cc1[nH]c2ccccc2c1CCN	TDP1 cell noCPT inconclusive (no result: TDP1 inh, RORg inh, Gal4-VP16 FLuc)
COP(=O)(OC)C(O)C(Cl)(Cl)Cl (centres undefined)	none
O=C(Nc1ccccc1)C1=C[C@H](c2ccccc2)C[C@H](OCCCCO)O1	TDP1 cell CPT 16.4µM, TDP1 cell noCPT inconclusive (no result: TDP1 inh, RORg inh, Gal4-VP16 FLuc)
CCCCNC(=O)Nc1ccc(C(O)(C(=O)OCC)C(F)(F)F)cc1 (centres undefined)	none
COc1ccc2c(c1OC)C(=O)O[C@@H]2C1c2cc3c(cc2CCN1C)OCO3 (some centres undefined)	none
Cc1ccc2[nH]c(=S)n(-c3cccnc3)c(=O)c2c1	RORg inh inconclusive (no result: TDP1 inh)
CN1CCN(Cc2c(F)cccc2Cl)CC1	none
COc1cccc2c1cc([N+](=O)[O-])c1c(C(=O)O)cc3c(c12)OCO3	TDP1 cell CPT 18.4µM!, TDP1 cell noCPT 11.6µM!, Gal4-VP16 FLuc inconclusive
CCCCn1c(=O)c(C(=O)Nc2ccccc2N)c(O)c2ccccc21	TDP1 cell CPT inconclusive, RORg inh 5.62µM, TDP1 cell noCPT 23.1µM, Gal4-VP16 FLuc 7.08µM
CCN(CC)CCc1c[nH]c2ccccc12	none (no result: TDP1 inh, RORg inh, Gal4-VP16 FLuc)
COc1ccc(N2C(=O)/C(=C/c3ccc(C)o3)C(=O)NC2=S)c(OC)c1	TDP1 cell CPT 20.6µM, TDP1 cell noCPT inconclusive (no result: TDP1 inh)
CCCCn1c(=O)c(C(=O)Nc2ccccc2F)c(O)c2ccccc21	RORg inh inconclusive, TDP1 cell noCPT inconclusive, Gal4-VP16 FLuc inconclusive (no result: TDP1 inh)
COc1ccc(N2C(=O)/C(=C/c3ccc(OC)c(OC)c3)C(=O)NC2=S)cc1	Gal4-VP16 FLuc inconclusive (no result: TDP1 inh)
CC(C)CCC1(CCO)C(=O)NC(=S)NC1=O	none (no result: TDP1 inh, RORg inh, Gal4-VP16 FLuc)
C[C@H]1CNCCc2ccc(Cl)cc21	none (no result: TDP1 inh, RORg inh, Gal4-VP16 FLuc)
